# Screening results as filed in PubChem.
# GSH bead fluor = compound fluoresces at 488/530 nm on GSH beads. GSH beads flow cytometry, compound fluorescence 488/530 nm; active compounds read high. fluorescence (KMESF) at 10 µM. 190,000 tested, 0.25% active. AID 1776; in the data active = fluorescence above about 89;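 also: glutathione beads carrying GST-tagged Bcl family fusion proteins plus one bare bead set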
# RGS4-Gao reg = human RGS4-Galphao interaction regulation; P09471; binding response (% of control), % at 10 µM; Multiplexed bead flow cytometry, RGS4-Galphao binding; actives lie on both sides; 220,000 tested, 0.33% active; in the data active = binding response below about 49% or above about 150%; inactive = in between;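 also: fluorescent Galphao activated with aluminum fluoride binding bead-coupled RGS4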
# Target sequence (P09471 whole entry, looked up): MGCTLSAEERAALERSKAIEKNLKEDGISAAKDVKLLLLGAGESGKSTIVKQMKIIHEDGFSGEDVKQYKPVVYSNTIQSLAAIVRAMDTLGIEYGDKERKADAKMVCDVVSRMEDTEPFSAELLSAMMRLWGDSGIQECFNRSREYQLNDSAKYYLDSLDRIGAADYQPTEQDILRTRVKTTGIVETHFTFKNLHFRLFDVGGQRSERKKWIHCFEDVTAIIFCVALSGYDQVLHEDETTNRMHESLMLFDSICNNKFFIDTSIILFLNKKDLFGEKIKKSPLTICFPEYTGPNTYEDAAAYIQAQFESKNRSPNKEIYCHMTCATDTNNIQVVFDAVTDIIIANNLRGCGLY
# Avidin fluor = avidin bead compound fluorescence profile; 220,000 tested, 0.38% active; Avidin beads, compound fluorescence 488/530 nm, flow cytometry; active compounds read high; fluorescence (KMESF) at 10 µM; AID 1775; in the data active = fluorescence above about 47
# RGS8-Gao = modulates binding of RGS8 to human Galphao; P09471; multiplexed bead flow cytometry; actives lie on both sides; response (percent of control binding), % at 10 µM; 220,000 tested, 0.34% active; AID 1423; in the data active = response below about 60% or above about 140%; inactive = in between;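 also: Galphao activated as the GDP aluminium fluoride complex binding bead-coupled RGS8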
# RGS16-Gao HTS = RGS16-Galphao interaction regulator (human) | bead-based flow cytometry RGS16-Galphao binding, fluorescence; actives lie on both sides | 220,000 tested, 0.38% active | O15492+P09471 | binding response (% of control), % at 10 µM;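 also: Galphao activated by GDP with aluminum fluoride before binding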
# RGS7-Gao = modulates binding of RGS7 to human Galphao. binding response (% of control), % at 10 µM. P09471. 220,000 tested, 0.35% active. Multiplexed bead flow cytometry; actives lie on both sides. AID 1439; in the data active = binding response below about 49% or above about 150%; inconclusive = no clear call, values can overlap the other calls; inactive = in between;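 also: fluorescent Galphao held in activated GDP-AlF4 state binding bead-coupled RGS7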
# RGS-Gao = RGS4-Galphao interaction regulator (human). shares compounds with RGS16-Gao HTS. multiplexed bead flow cytometry, RGS–Galpha-o binding. RGS4–Galpha-o binding response, % at 10 µM. 1,600 tested, 99% active. AID 1504;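 also: fluorescently labeled Galpha-o bound to GDP with aluminium fluoride binding biotinylated RGS beads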
# Biotin-avidin = biotin-avidin bead binding disruption counter-screen; shares compounds with RGS16-Gao HTS; streptavidin beads, fluorescein-biotin binding, flow cytometry; inhibition, % at 10 µM; 1,700 tested, under 10 active;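 active = inhibition above 50%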;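 also: median green fluorescence of gated singlet beads compared with DMSO control wells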
# RGS8-Gao confirm = confirmation of regulators of human RGS8-Galphao interaction; shares compounds with RGS16-Gao HTS; bead-based flow cytometry RGS8-Galphao binding, fluorescence; actives lie on both sides; binding response (% of control), % at 10 µM; 1,700 tested, 3% active; AID 1836; in the data active = binding response below about 72% or above about 130%; inactive = in between;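 also: Galphao activated as GDP AlF4 complex before binding bead RGS8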
# RGS7-Gao confirm = confirmation of regulators of human RGS7-Galphao interaction; response (percent of control binding), % at 10 µM; 1,700 tested, 7.8% active; bead-based flow cytometry RGS7-Galphao binding; actives lie on both sides; shares compounds with RGS16-Gao HTS; in the data active = response below about 75% or above about 130%; inactive = in between;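 also: fluorescent Galphao activated with GDP and aluminum fluoride binding bead-coupled RGS7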
# RGS16-Gao single = RGS16-Galphao interaction regulation, single point confirmation; shares compounds with RGS16-Gao HTS; bead-based flow cytometry, RGS16-Galphao binding; actives lie on both sides; response (% of control binding), % at 10 µM; 1,700 tested, 4% active; AID 1838; in the data active = response below about 74% or above about 130%; inactive = in between;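 also: Galphao activated as the GDP aluminium fluoride complex binding bead-coupled RGS16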
# RGS4-Gao single = confirmation of regulators of human RGS4-Galphao interaction; shares compounds with RGS16-Gao HTS; RGS4-Galphao binding, multiplexed bead flow cytometry; actives lie on both sides; binding response (% of control), % at 10 µM; 1,700 tested, 4% active; AID 1840; in the data active = binding response below about 74% or above about 130%; inactive = in between
# RGS19-Gao single = RGS19-Galphao interaction regulation, single point confirmation. shares compounds with RGS16-Gao HTS. bead-based flow cytometry RGS19-Galphao binding; actives lie on both sides. response (percent of control binding), % at 10 µM. 1,700 tested, 5% active; in the data active = response below about 50% or above about 160%; inactive = in between
# Target sequence (P09471 whole entry, looked up): as above
# Target sequence (P49795 whole entry, looked up): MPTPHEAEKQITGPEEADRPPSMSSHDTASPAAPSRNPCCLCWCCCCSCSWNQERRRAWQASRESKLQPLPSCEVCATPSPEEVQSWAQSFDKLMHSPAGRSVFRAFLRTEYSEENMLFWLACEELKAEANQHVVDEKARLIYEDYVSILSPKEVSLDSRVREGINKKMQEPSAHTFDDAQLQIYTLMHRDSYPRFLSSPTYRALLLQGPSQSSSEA
# A number is an active result; i = inactive; ? = inconclusive; nt = no result shown; [ ] = remark or other dose. Sampled rows, rich in hits. Any-hit rate of the full collection: about 1.2%. Unless noted, no rule for the calls is given here.
SMILES,GSH bead fluor,RGS4-Gao reg,Avidin fluor,RGS8-Gao,RGS16-Gao HTS,RGS7-Gao,RGS-Gao,Biotin-avidin,RGS8-Gao confirm,RGS7-Gao confirm,RGS16-Gao single,RGS4-Gao single,RGS19-Gao single
CN(c1ccccc1C(=O)O)S(=O)(=O)c1ccc2c3c(cccc13)C(=O)N2,i,i,i,i,i,i,nt,nt,nt,nt,nt,nt,nt
O=C(CN1C(=O)c2ccccc2S1(=O)=O)NCc1ccco1,i,i,i,i,i,i,nt,nt,nt,nt,nt,nt,nt
Oc1ccccc1-c1nc(/C=C/c2ccccc2)nn1-c1ccccc1,i,i,i,i,197.5[activator],i,106.9,i,i,i,i,i,i
O=c1c2ccccc2nc(/C=C/c2ccc3c(c2)OCO3)n1CCCO,i,i,107,i,i,167.6[activator],109.0,i,i,i,i,i,i
COc1ccc(N2CCN(C(=O)c3cccc4nc(C)oc34)CC2)cc1,i,22,i,15,13,19,nt,i,i,i,i,i,i
CCOC(=O)N1CCC(NC(=O)c2ccc(N3CCC4(CC3)OCCO4)c([N+](=O)[O-])c2)CC1,i,i,i,i,i,i,nt,nt,nt,nt,nt,nt,nt
Cc1[nH]n(-c2ccccc2)c(=O)c1C=Nc1ccc(S(=O)(=O)N=C(N)N)cc1,nt,i,i,i,i,?,nt,nt,nt,nt,nt,nt,nt
COCC1CCCCN1Cc1cn(-c2ccccc2)nc1-c1ccc2c(c1)OCO2 (stereo unspecified),i,i,69,i,i,182[activator],116,i,i,i,i,i,i
CC1CN(C(NC(=O)c2ccccc2)C(Cl)(Cl)Cl)CC(C)O1 (stereo unspecified),i,150[activator],i,i,i,i,nt,i,i,i,i,i,i
O=C(NCc1ccccn1)C1CCN(Cc2cnn(-c3ccccc3)c2-n2cccc2)CC1,i,i,nt,nt,nt,nt,nt,i,i,i,i,i,i
Cc1ccc(C2C3=C(CC(C)(C)CC3=O)Nc3onc(C)c32)cc1 (stereo unspecified),i,i,nt,nt,i,i,nt,i,i,i,i,i,i
Cc1ccc(-n2c(N)c(C(=O)N3CCOCC3)sc2=S)cc1,i,i,i,145.9[activator],i,i,120.0,nt,nt,nt,nt,nt,nt
CN(C)C(=O)C[n+]1cccc(/C=N/O)c1,i,i,i,141.8[activator],251.2[activator],i,114.0,i,i,i,i,i,i
COc1ccc(Cn2c(=O)n(Cc3ccco3)c(=N)c3c4c(sc32)COC(C)(C)C4)cc1,i,i,125,i,i,175.4[activator],114.9,i,i,i,i,i,i
Cn1c(=O)n(C)c2cc(S(=O)(=O)NCc3ccco3)ccc21,i,i,176,i,i,204[activator],117,i,i,i,i,i,i
CCOC(=O)NC1(C(F)(F)F)C(=O)NC(C)=C1C(=O)OC (stereo unspecified),i,i,i,i,i,i,nt,nt,nt,nt,nt,nt,nt
CNC(=O)c1ccsc1NC(=O)c1coc2ccccc2c1=O,i,9.9,i,12,1.6,-6.6,nt,i,i,i,i,i,i
COc1c(F)c(F)c(C(=O)Nc2ccc(N3CCN(Cc4ccccc4)CC3)cc2)c(F)c1F,i,i,i,175.1[activator],i,i,141.3,i,i,i,i,i,i
Cc1ccc(Nc2nnc(SCc3nc4ccccc4c(=O)[nH]3)s2)cc1,i,i,i,i,i,i,nt,nt,nt,nt,nt,nt,nt
COc1ccc(-c2ccc(SCC(=O)N3CCOCC3)nn2)cc1OC,i,nt,nt,nt,nt,nt,nt,i,i,i,i,i,i
COCCCNC(CC(=O)Nc1ccc(OC)cc1OC)C(=O)O (stereo unspecified),i,nt,nt,nt,nt,nt,nt,i,i,i,i,i,i
O=C1C2C3c4ccccc4C(c4ccccc43)C2C(=O)N1c1cccnc1 (stereo unspecified),i,i,i,i,24,i,88,i,i,i,i,i,i
COC(=O)c1ccccc1NC(=O)/C=C/C(=O)O,i,i,i,i,34,i,87,i,i,i,i,i,i
O=C(CSc1ccc(-c2ccc(Cl)cc2)nn1)Nc1ccc2c(c1)OCCO2,i,i,i,i,i,i,nt,nt,nt,nt,nt,nt,nt
Cc1ccc(OC(=O)C23CC4CC(CC(C4)C2)C3)c(C)n1,i,i,111,i,i,152[activator],119,i,i,i,i,i,i
SMILES,GSH bead fluor,RGS4-Gao reg,Avidin fluor,RGS8-Gao,RGS16-Gao HTS,RGS7-Gao,RGS-Gao,Biotin-avidin,RGS8-Gao confirm,RGS7-Gao confirm,RGS16-Gao single,RGS4-Gao single,RGS19-Gao single
OCc1nc2ccccc2n1CCCOc1ccc(Br)cc1,i,-3.9,i,7.0,-3.6,1.2,nt,i,i,i,i,i,i
CC1CCCC(C)N1S(=O)(=O)c1ccc(S(=O)(=O)NCc2ccccc2)cc1 (stereo unspecified),i,i,i,i,22,i,90,i,i,i,i,i,i
COc1cc2c3c(c1OC)C1(C=CC(=O)C=C1)CC3N(C(=O)CCC(=O)O)CC2 (stereo unspecified),nt,i,i,i,i,?,nt,nt,nt,nt,nt,nt,nt
CC1CCCC(C)N1C(=O)CN1C(=O)C(C)(C)Oc2ccc(C(=O)NC3CCCCC3)cc21 (stereo unspecified),i,i,i,nt,i,i,nt,i,i,i,i,i,i
CC(C(=O)Nc1ccc([N+](=O)[O-])cc1)N1CCN(C/C=C/c2ccccc2)CC1 (stereo unspecified),i,i,i,i,i,i,nt,nt,nt,nt,nt,nt,nt
Cc1ccc2nc(-c3cccnc3)c(Nc3ccccc3C)n2c1,i,i,i,i,i,i,nt,nt,nt,nt,nt,nt,nt
O=C(O)C1CCCN1S(=O)(=O)c1ccc2[nH]c(=O)c(=O)[nH]c2c1 (stereo unspecified),i,157.6[activator],i,i,i,i,nt,i,i,i,i,i,i
COc1ccc(CCCc2nnc(SCC(=O)Nc3nc(C)cs3)n2C)cc1,i,i,i,i,i,i,nt,nt,nt,nt,nt,nt,nt
CCN(CC)c1ccc(NC(=O)Nc2cccc(C(C)=O)c2)cc1,i,-7.5,i,5.3,-17,-3.4,nt,i,i,i,i,i,i
COc1ccc(-c2c(C#N)c(C)nc3c2C(=O)c2ccccc2-3)cc1,i,i,i,i,i,i,nt,nt,nt,nt,nt,nt,nt
COc1ccc(Cc2nnc(N/N=C/c3ccc(O)cc3O)[nH]c2=O)cc1OC,i,i,i,i,i,i,nt,nt,nt,nt,nt,nt,nt
Cc1cccc(C)c1-n1cccc1/C=C1/C(=N)N2C(=NC1=O)SN=C2S(C)(=O)=O,i,i,i,i,i,i,nt,nt,nt,nt,nt,nt,nt
